Test in all cases: DAPPL (digital affinity profiling via proximity ligation, sequencing); 10 mM Tris-HCl pH 7.5, 50 mM NaCl, 1 mM DTT, 4% glycerol, room temperature, 30 min; GST-TFs on glutathione beads, 16-mer random dsDNA library, 0.1% formaldehyde crosslink after washing; high values mean tight binding
For assay [1], the target named is T1, FLI1 (Homo sapiens, UniProt Q01543 1-452).
T1 sequence: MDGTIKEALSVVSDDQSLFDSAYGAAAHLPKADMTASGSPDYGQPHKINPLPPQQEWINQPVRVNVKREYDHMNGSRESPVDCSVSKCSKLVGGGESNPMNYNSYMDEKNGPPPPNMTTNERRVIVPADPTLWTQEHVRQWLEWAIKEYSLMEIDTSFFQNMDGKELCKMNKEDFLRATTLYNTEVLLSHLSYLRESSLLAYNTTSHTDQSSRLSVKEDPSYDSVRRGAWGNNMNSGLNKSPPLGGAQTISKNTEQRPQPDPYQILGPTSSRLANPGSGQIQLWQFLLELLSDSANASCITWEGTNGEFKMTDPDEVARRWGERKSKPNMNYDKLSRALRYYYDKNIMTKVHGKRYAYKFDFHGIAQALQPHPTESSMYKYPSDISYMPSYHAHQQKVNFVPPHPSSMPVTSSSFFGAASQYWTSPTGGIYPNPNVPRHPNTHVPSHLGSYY
The note with it: protein: recombinant; tags: N-terminal GST; dsDNA, one strand shown. In a few lines:
(§1)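 Binding signal is each hexamer's read frequency for a factor divided by its frequency in the tag-only sample. The factors were GST-fused human transcription factors from yeast, captured on glutathione beads, DNA-barcoded and pooled with that sample. Pools were incubated with 200 nmole of a random double-stranded 16-mer DNA library in Tris/NaCl/DTT/glycerol buffer at room temperature for 30 min, then washed, crosslinked with 0.1% formaldehyde, proximity-ligated with BsaI/T4 ligase (1 h, 37 °C), PCR-amplified and sequenced on an Illumina NextSeq500.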

Assay [2] concerns the target T2, ELK1 (Homo sapiens, UniProt P19419 1-428).
T2 sequence: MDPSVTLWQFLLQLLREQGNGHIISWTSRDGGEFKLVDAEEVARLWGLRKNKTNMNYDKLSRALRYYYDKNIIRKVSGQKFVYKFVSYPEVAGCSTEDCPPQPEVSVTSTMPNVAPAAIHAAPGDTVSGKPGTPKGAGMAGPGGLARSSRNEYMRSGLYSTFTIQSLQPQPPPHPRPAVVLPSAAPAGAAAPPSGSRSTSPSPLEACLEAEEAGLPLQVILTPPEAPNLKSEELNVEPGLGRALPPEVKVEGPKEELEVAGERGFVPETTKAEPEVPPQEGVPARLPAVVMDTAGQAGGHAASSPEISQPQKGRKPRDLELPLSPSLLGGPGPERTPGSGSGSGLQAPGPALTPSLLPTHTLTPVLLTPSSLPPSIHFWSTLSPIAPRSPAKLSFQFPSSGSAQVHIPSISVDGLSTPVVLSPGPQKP
As to conditions: protein: recombinant; tags: N-terminal GST; dsDNA, one strand shown. In a few lines: as §1

Assay [3] deals with T3, GABPA (Homo sapiens, UniProt Q06546 1-454).
T3 sequence: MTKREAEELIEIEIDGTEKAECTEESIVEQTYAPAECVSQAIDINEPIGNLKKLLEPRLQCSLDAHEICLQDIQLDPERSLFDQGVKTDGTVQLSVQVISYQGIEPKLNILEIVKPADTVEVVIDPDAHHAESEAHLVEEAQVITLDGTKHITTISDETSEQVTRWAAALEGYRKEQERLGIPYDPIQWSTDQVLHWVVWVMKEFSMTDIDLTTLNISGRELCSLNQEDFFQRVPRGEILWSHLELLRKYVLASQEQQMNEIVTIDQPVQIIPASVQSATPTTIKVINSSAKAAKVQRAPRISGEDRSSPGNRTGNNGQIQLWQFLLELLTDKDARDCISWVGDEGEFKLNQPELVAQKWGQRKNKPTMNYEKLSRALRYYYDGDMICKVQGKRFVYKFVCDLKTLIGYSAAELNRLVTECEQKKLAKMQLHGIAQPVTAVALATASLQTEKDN
As to conditions: protein: recombinant; tags: N-terminal GST; dsDNA, one strand shown. The gist of the method: as §1

Assay [4] deals with T4, ERG (Homo sapiens, UniProt P11308 1-479).
T4 sequence: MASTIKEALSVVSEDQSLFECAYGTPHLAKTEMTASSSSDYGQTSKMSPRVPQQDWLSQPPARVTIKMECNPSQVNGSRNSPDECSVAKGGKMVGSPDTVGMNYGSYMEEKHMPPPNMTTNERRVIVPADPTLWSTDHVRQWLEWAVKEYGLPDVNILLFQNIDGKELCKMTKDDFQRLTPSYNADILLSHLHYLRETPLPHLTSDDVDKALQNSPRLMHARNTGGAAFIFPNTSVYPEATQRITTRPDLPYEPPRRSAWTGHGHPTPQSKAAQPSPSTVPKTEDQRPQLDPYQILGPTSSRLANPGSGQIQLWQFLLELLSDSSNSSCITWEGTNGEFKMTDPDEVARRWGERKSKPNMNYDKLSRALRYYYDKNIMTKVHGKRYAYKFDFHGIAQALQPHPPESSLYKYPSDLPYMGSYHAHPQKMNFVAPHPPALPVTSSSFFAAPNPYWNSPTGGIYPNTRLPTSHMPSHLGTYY
As to conditions: protein: recombinant; tags: N-terminal GST; dsDNA, one strand shown. In a few lines:
as §1

Assay [5] deals with ELF1 (Homo sapiens, UniProt P32519 1-619). The note with it: protein: recombinant; tags: N-terminal GST; dsDNA, one strand shown. In a few lines: as §1
Chain of ELF1 (P32519 whole entry): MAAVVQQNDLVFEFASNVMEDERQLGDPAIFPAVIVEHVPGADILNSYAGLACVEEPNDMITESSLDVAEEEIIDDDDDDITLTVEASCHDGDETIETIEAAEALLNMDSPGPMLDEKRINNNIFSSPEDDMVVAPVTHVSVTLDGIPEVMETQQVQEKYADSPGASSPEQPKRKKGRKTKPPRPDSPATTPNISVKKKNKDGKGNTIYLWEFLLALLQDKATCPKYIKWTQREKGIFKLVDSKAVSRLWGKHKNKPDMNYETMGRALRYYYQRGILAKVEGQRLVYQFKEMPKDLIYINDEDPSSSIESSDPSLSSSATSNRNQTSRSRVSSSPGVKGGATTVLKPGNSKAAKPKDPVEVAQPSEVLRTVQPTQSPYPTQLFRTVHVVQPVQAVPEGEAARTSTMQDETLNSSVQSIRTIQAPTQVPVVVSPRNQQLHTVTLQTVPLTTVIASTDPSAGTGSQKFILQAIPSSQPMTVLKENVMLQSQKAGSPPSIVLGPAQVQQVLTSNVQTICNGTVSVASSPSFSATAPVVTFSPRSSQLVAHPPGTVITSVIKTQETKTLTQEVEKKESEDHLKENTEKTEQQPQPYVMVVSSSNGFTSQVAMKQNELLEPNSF
Assay [6] addresses T5, EHF (Homo sapiens, UniProt Q9NZC4 1-300).
T5 sequence: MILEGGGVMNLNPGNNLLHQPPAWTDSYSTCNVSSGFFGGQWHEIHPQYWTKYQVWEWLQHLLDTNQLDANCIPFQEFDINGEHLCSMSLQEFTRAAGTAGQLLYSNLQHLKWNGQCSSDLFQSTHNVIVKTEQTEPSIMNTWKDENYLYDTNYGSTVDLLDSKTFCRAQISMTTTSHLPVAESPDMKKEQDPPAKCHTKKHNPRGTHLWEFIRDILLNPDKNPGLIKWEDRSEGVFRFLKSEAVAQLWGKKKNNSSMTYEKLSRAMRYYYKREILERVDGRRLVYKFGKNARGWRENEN
The note with it: protein: recombinant; tags: N-terminal GST; dsDNA, one strand shown. The gist of the method:
as §1

For assay [7], the target named is SPI1 (Homo sapiens, UniProt P17947 1-270). As to conditions: protein: recombinant; tags: N-terminal GST; dsDNA, one strand shown. The gist of the method: as §1
Assay [8] concerns the target SPIB (Homo sapiens, UniProt Q01892 1-262). The note with it: protein: recombinant; tags: N-terminal GST; dsDNA, one strand shown. In a few lines:
as §1

Assay [9] has as its target T6, ELK3 (Homo sapiens, UniProt P41970 1-407).
T6 sequence: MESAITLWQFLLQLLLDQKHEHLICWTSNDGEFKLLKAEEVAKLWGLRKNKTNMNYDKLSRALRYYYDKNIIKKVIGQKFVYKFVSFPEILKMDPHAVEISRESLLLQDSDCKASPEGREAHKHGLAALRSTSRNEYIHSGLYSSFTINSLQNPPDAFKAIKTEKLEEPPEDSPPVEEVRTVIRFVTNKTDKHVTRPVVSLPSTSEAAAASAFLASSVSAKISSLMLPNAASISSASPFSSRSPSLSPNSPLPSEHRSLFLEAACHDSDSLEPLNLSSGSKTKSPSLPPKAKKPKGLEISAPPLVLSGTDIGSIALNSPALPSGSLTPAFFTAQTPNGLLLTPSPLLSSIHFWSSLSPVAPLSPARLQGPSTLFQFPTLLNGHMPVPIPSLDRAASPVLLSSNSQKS
The note with it: protein: recombinant; tags: N-terminal GST; dsDNA, one strand shown. The gist of the method: as §1

The target in assay [10] is T7, FEV (Homo sapiens, UniProt Q99581 1-238).
T7 sequence: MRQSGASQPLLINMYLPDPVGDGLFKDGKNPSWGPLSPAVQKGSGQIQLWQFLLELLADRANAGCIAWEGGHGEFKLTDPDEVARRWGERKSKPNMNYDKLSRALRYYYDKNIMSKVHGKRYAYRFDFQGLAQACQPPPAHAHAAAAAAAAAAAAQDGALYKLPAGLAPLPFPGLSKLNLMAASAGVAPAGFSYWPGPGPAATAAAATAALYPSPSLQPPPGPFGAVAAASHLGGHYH
As to conditions: protein: recombinant; tags: N-terminal GST; dsDNA, one strand shown. The gist of the method:
as §1

In assay [11] the target is ETV5 (Homo sapiens, UniProt P41161 1-510). The note with it: protein: recombinant; tags: N-terminal GST; dsDNA, one strand shown. The gist of the method:
as §1

Assay [12] has as its target HSF1 (Homo sapiens, UniProt Q00613 1-529). As to conditions: protein: recombinant; tags: N-terminal GST; chain copies: 3; dsDNA, one strand shown. In a few lines:
as §1

The target of assay [13] is T8, SPIC (Homo sapiens, UniProt Q8N5J4 1-248).
T8 sequence: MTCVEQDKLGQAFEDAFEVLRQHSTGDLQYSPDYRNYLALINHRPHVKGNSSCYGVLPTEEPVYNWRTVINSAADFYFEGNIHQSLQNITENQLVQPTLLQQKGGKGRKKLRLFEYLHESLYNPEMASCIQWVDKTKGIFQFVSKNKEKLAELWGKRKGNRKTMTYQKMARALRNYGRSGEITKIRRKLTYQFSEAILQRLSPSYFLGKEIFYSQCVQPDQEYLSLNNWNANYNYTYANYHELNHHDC
The note with it: protein: recombinant; tags: N-terminal GST; dsDNA, one strand shown. The gist of the method:
as §1

In assay [14] the target is ELF4 (Homo sapiens, UniProt Q99607 1-663). The note with it: protein: recombinant; tags: N-terminal GST; dsDNA, one strand shown. The gist of the method:
as §1

Assay [15] concerns the target T9, ELK4 (Homo sapiens, UniProt P28324-2 1-405).
T9 sequence: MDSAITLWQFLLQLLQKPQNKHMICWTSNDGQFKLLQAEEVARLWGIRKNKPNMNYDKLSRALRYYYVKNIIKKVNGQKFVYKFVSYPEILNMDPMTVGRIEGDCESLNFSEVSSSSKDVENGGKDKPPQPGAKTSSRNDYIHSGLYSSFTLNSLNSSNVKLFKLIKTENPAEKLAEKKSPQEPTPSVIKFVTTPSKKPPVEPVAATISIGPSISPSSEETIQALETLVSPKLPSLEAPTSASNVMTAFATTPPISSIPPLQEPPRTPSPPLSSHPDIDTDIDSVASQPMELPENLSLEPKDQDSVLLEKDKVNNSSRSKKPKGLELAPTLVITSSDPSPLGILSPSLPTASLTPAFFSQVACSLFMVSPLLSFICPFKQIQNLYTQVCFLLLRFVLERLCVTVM
The note with it: protein: recombinant; tags: N-terminal GST; dsDNA, one strand shown. In a few lines: as §1

For assay [16], the target named is T10, ETV2 (Homo sapiens, UniProt O00321 1-342).
T10 sequence: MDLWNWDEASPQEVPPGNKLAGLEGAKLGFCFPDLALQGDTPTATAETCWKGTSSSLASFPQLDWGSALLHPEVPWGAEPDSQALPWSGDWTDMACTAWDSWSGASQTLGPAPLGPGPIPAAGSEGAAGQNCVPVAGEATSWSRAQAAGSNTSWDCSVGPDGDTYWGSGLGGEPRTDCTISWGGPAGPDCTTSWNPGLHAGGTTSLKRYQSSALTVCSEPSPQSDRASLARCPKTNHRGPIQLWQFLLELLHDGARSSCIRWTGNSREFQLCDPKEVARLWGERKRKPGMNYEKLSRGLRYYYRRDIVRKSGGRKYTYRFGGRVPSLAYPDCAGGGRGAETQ
As to conditions: protein: recombinant; tags: N-terminal GST; dsDNA, one strand shown. The gist of the method:
as §1

The target in assay [17] is T11, ELF3 (Homo sapiens, UniProt P78545 1-371).
T11 sequence: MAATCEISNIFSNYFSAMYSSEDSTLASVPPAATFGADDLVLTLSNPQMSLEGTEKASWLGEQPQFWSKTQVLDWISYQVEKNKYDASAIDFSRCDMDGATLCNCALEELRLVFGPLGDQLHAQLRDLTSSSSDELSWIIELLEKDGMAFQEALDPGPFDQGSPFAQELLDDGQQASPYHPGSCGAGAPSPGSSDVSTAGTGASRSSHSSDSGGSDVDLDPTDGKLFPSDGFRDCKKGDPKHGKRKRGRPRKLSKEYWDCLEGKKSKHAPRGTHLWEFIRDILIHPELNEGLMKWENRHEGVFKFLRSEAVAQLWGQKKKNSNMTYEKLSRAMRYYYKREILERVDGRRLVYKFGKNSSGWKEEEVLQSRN
The note with it: protein: recombinant; tags: N-terminal GST; dsDNA, one strand shown. The gist of the method: as §1

Assay [18] deals with CRX (Homo sapiens, UniProt O43186 1-299). The note with it: protein: recombinant; tags: N-terminal GST; dsDNA, one strand shown. In a few lines: as §1
Chain of CRX (O43186 whole entry): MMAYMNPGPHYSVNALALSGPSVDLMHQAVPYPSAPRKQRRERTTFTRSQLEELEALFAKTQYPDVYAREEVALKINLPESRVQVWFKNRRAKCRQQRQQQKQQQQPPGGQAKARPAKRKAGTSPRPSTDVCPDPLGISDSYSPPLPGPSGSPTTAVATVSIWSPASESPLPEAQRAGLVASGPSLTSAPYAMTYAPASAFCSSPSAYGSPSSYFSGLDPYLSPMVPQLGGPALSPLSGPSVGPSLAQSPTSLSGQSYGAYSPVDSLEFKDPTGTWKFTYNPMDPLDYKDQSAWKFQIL
Assay [19] deals with ETV1 (Homo sapiens, UniProt P50549 1-477). As to conditions: protein: recombinant; tags: N-terminal GST; dsDNA, one strand shown. The gist of the method: as §1
Chain of ETV1 (P50549 whole entry): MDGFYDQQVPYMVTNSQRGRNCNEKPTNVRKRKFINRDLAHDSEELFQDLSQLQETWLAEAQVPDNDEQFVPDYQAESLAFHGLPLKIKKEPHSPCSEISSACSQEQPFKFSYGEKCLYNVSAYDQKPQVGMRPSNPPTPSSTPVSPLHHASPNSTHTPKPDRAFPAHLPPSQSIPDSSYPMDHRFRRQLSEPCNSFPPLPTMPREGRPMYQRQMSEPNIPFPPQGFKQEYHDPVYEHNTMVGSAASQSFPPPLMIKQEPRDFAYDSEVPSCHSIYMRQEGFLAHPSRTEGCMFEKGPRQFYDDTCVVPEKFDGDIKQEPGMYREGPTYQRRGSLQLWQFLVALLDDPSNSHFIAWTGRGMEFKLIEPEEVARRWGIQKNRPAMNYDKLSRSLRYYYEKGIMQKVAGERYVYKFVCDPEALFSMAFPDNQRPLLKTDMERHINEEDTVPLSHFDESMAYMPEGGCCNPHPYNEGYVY

Chain of ETV5 (P41161 whole entry): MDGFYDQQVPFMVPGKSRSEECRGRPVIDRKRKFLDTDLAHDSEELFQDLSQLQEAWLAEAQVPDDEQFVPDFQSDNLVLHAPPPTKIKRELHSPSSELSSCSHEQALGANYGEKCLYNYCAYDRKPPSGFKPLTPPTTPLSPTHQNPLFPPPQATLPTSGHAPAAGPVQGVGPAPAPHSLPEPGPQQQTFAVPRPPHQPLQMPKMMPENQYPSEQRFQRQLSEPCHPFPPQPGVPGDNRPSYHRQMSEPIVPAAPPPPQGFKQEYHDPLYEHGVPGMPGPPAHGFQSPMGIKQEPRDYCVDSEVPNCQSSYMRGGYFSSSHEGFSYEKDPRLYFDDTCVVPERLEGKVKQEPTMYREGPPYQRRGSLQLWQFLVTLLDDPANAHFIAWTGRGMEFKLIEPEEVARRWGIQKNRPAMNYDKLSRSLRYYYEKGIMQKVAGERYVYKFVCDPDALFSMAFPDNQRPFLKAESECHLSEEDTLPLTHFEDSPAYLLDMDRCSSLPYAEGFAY
Chain of SPIB (Q01892 whole entry): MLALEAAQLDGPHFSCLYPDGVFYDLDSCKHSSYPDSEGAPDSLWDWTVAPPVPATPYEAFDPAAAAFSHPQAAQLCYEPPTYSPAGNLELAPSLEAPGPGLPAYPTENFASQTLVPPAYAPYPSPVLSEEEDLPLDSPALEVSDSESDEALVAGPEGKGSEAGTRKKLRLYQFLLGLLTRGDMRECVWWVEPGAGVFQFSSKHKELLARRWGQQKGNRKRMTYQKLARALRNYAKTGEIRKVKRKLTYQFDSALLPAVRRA
Chain of HSF1 (Q00613 whole entry): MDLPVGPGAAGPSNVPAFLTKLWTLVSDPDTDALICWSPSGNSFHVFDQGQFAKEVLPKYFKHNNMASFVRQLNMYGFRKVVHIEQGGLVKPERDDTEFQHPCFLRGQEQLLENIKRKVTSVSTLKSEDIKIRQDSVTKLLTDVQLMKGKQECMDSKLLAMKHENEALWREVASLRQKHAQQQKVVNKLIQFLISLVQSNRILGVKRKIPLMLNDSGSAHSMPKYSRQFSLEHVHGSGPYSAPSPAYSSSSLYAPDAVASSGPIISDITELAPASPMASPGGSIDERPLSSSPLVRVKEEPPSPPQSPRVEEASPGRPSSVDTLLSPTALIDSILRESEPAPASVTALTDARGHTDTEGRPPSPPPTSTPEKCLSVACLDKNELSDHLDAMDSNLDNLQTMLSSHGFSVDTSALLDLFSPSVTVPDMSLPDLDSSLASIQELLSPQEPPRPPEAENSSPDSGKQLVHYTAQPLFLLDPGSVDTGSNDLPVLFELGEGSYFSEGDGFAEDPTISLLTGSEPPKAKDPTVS
Chain of ELF4 (Q99607 whole entry): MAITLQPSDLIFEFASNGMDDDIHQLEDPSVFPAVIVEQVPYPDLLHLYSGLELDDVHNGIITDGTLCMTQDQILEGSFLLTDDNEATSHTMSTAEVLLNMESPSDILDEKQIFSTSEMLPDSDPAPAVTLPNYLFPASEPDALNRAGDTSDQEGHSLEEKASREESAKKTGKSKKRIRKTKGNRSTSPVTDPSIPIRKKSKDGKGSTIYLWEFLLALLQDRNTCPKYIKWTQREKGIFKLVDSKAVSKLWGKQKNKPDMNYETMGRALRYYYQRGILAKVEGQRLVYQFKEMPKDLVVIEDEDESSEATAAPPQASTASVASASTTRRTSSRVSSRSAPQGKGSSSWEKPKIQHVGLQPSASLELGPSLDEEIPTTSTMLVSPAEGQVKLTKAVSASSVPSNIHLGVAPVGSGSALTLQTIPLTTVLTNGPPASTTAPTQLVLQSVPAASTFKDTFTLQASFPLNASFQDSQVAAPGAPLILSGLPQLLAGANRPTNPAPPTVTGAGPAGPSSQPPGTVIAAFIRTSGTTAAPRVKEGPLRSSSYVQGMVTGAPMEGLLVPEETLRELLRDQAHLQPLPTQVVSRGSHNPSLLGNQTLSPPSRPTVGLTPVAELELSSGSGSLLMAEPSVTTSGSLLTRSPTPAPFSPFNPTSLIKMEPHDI

On to ATTCAA, for which the binding signal in assay [1] was 1.26 fold enrichment (6-mer frequency, TF over GST control); in assay [2], 1.34 fold enrichment (6-mer frequency, TF over GST control); in assay [3] it was 1.4 fold enrichment (6-mer frequency, TF over GST control); in assay [4], 1.36 fold enrichment (6-mer frequency, TF over GST control); in assay [5] it was 1.39 fold enrichment (6-mer frequency, TF over GST control); in assay [6] it was 1.41 fold enrichment (6-mer frequency, TF over GST control). Besides, the binding signal in [7] is 1.31 fold enrichment (6-mer frequency, TF over GST control); in assay [8] it was 1.34 fold enrichment (6-mer frequency, TF over GST control); in [9], 1.39 fold enrichment (6-mer frequency, TF over GST control); in assay [10], 1.27 fold enrichment (6-mer frequency, TF over GST control); in assay [11] it was 1.32 fold enrichment (6-mer frequency, TF over GST control); in [12], 1.32 fold enrichment (6-mer frequency, TF over GST control). For the same sequence, the binding signal was 1.32 fold enrichment (6-mer frequency, TF over GST control) in assay [13]; 1.34 fold enrichment (6-mer frequency, TF over GST control) in assay [14]; 1.39 fold enrichment (6-mer frequency, TF over GST control) in assay [15]; 1.38 fold enrichment (6-mer frequency, TF over GST control) in assay [16]; 1.38 fold enrichment (6-mer frequency, TF over GST control) in assay [17]; 1.36 fold enrichment (6-mer frequency, TF over GST control) in assay [18]. For the same sequence, the binding signal in assay [19] was 1.32 fold enrichment (6-mer frequency, TF over GST control).
